POLH inh: inhibitors of human DNA polymerase eta; recombinant Pol eta, fluorescent DNA replication assay; AID 588591; hit rate 1.2% among 390,000; Potency, µM (titrated, usually from 114 µM), inactives show at the highest dose activity change, negative = inhibition, most hits filed as inhibitors; Q9Y253; also: potency is read from the fitted curve at half-maximal effect; % is scaled to controls: 0 for no effect and ±100 for the full control effect
Target sequence (Q9Y253 whole entry, looked up): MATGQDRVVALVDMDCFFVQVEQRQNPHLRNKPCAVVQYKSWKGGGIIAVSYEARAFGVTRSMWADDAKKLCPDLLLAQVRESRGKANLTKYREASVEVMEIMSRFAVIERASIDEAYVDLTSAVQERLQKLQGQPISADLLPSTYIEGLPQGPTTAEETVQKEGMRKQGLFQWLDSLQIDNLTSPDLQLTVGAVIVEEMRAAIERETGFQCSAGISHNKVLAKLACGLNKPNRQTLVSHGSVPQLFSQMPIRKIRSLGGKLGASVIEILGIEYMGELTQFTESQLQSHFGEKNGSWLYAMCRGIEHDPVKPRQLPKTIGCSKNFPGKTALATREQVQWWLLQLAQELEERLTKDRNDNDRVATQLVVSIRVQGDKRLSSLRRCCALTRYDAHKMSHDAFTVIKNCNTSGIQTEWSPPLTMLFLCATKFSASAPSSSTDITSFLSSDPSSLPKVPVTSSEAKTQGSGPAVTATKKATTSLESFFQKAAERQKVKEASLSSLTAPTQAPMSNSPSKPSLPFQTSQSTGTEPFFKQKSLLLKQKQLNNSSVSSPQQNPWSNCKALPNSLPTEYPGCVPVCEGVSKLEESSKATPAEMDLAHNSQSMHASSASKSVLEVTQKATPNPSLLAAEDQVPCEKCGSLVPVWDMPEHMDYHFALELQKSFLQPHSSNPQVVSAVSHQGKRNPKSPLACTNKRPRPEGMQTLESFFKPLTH
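Fluorescent replication assay: 50 nM final substrate added after a 15 min room-temperature compound preincubation with 10 nM enzyme. Signal taken at 0 min and again at 10 min.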
Pol iota inh: inhibitors of human DNA polymerase iota. Q9UNA4. Potency, µM (series often up to 115 µM), for the others: at the top dose activity, negative = inhibition, most hits filed as inhibitors. Pol iota fluorescent replication assay, 10 min. hit rate 1% among 390,000. AID 588590; also: potency is read from the fitted curve at half-maximal effect
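Fluorescent replication assay read twice, at 0 min and 10 min after adding 50 nM (final) substrate. Enzyme (10 nM) and compounds were first incubated 15 min at room temperature; enzyme-free buffer wells were negative controls.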
Pol kappa inh: inhibitors of human DNA polymerase kappa; Q9UBT6; purified Pol kappa, fluorescent DNA synthesis assay, 10 min; Potency, µM (top dose mostly 107 µM), inactives show at the top dose activity, negative = inhibition, actives largely listed as inhibitors; hit rate 0.53% among 400,000; AID 588579; also: potency is read from the fitted curve at half-maximal effect; % is scaled to controls: 0 for no effect and ±100 for the full control effect
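10 nM Pol kappa preincubated 15 min at room temperature with compounds, then reaction started with substrate at 50 nM final. Fluorescence read kinetically at 0 and 10 min; buffer-only wells served as negative control.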
POLB inh: inhibitors of human DNA polymerase beta; P06746; Pol beta primer extension/strand displacement, fluorescence kinetic; Potency, µM (highest dose often 114 µM), for inactives: at the top dose activity change, negative = inhibition, usual class: inhibitors; hit rate 1.3% among 340,000; also: potency is read from the fitted curve at half-maximal effect; % is scaled to controls: 0 for no effect and ±100 for the full control effect
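10 nM enzyme + cpd, 15 min RT; start with substrate 50 nM final; read 0 min and after 10 min RT. Corrected, normalized data; 4-parameter Hill curve fit.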
12-LOX inh: blocks human arachidonate 12S-lipoxygenase. purified 12hLO, xylenol orange hydroperoxide absorbance. hit rate 1.1% among 580,000. Potency, µM (titrated, usually from 108 µM), for inactives: at the top dose activity change, negative = inhibition, actives largely listed as inhibitors. P18054; also: potency is read from the fitted curve at half-maximal effect; % is scaled to controls: 0 for no effect and ±100 for the full control effect
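Purified human 12hLO at 150 nM in 25 mM Hepes, 0.01% Triton X-100, pH 7.0, preincubated 15 min at room temperature with compound. Reaction started with 40 uM arachidonic acid, 30 min at room temperature. Hydroperoxide measured by Fe-xylenol orange, 573/405 nm absorbance ratio.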
PI5P4K alpha inh: PI5P4K alpha (human) kinase inhibition | P48426 | PI5P4Kalpha enzyme, ADP-Glo luminescence, 60 min; hits give low values | max response, % | hit rate 1.2% among 330,000 | AID 652105; active = max response of -50% or lower; inconclusive = between -30% and -50%; inactive = -30% or higher; also: value at the top dose of about 77 µM; % is scaled to controls: 0 for no effect and ±100 for the full control effect
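Reactions run in 0.038 M HEPES pH 7.4, 0.28 mM EGTA, 0.1% CHAPS and 5% DMSO, with PI5P4Kalpha, substrate, compound and 5 microM ATP final, one hour at room temperature. Readout is ADP-Glo luminescence.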
* marks the source's active call; other numbers are inactive results; u = inconclusive; x = no result shown; ! = not confirmed by another sample; [ ] = another dose, or the depositor's remark. In the library only some 2.9% were active in any assay of this set; here they are far more common. Unless noted, calls follow the shape of the dose curve; as a rule, active = well fitted inhibition curve with a large enough effect; inconclusive = small, poorly fitted or top-dose-only effect, or another doubt; inactive = no such curve, though single readings can be large or run the other way.

SMILES | POLH inh | Pol iota inh | Pol kappa inh | POLB inh | 12-LOX inh | PI5P4K alpha inh
O=S(=O)(NC1=NCN(CCc2ccccc2)CN1)c1ccccc1 | x | x | x | x | 9% | x
Cn1c(=O)c2c([nH]c(=S)n2CCCc2ccccc2)n(C)c1=O | -3% | 2% | -8% | -18% | 1.3µM* | -94*
COc1cc(-c2nnc(SCCOc3cc(C)cc(C)c3)o2)cc(OC)c1OC | -19% | -18% | -11% | 50µM* | -16% | x
O=c1cc(-c2ccccc2)nc2cc(-c3ccc(Br)cc3)[nH]n12 | -4% | -20% | -12% | -13% | 0% | -10
NNc1c(F)c(F)c(Br)c(F)c1F | x | x | x | x | 13µM* | x
COc1cccc(N2CCN(C(=O)NC3CCCCC3)CC2)c1 | -3% | 19% | -5% | 0% | 4% | -2
CCOc1ccc(-n2c(SCC(=O)OC)nc3ccccc3c2=O)cc1 | x | x | x | x | -6% | x
CCC(C)Oc1ccc(/C=C/c2[nH]c(=O)[nH]c(=O)c2[N+](=O)[O-])cc1OC (configuration not stated) | -20% | u | -4% | 4% | -29% | -58*
Cn1c(N)c(C(=O)COC(=O)c2ccc(Br)o2)c(=O)n(C)c1=O | -3% | 28% | -11% | 0% | 0% | -3
COc1ccc(CNC(=O)Cc2c(C)c3cc(Cl)c(OC)cc3oc2=O)cc1 | x | x | x | x | -9% | x
CCc1ccc2c(c1)C(O)(c1c[nH]c3ccccc13)C(=O)N2 (configuration not stated) | x | x | x | x | -15% | x
CCCC(=O)OCC1CN(Cc2ccco2)S(=O)(=O)c2c(F)cccc2O1 (configuration not stated) | -1% | 71µM* | -29% | x | u | -10
CCOc1ccccc1NC(=O)CCc1ccc(-c2ccccc2)o1 | x | x | x | x | -28% | x
COc1ccc(C(=O)COC(=O)[C@H](C)Nc2ccc(C(F)(F)F)cc2[N+](=O)[O-])c(OC)c1 | u | u | -27% | 40µM* | 0% | u
Cc1ccc(C(=O)C2=C(O)C(=O)N(Cc3ccco3)C2c2cccc(Br)c2)o1 (configuration not stated) | -6% | 103% | -2% | 79µM* | u | -14
COc1ccc(OCC(=O)NC(=S)NNC(=O)COc2ccc(Br)cc2Cl)cc1 | -9% | 14% | -18% | -1% | 14µM* | -16
O=C(NC1CC1)c1ccc2nc(-c3ccco3)c(-c3ccco3)nc2c1 | x | 10µM* | 22µM* | x | x | x
O=S(=O)(/C=C/c1ccccc1)Nc1ccc(Sc2nncs2)cc1 | x | x | x | x | -17% | x
O=C(Cn1c(SCC(=O)N2CCc3ccccc3C2)nc2ccccc21)NC1CCCC1 | -8% | 18% | -7% | 89µM* | 0% | x
Cc1csc(NC(=O)c2cnc3c(c2)N([S+](=O)([O-])c2cccnc2)CCC3)n1 | x | x | x | x | 9%[176 µM] | x
Cc1ccc(C(=O)NCC(=O)OCC(=O)c2c(N)n(C)c(=O)n(C)c2=O)s1 | u | u | -6% | 35µM* | -3% | u
CCOc1ccccc1Nc1nc2ccccc2n2cnnc12 | -18% | 16% | -2% | 1% | 7% | 6
CCOC(=O)C1=C(CN2CCN(c3ccccn3)CC2)NC(=O)NC1c1cccc(OC)c1OC (configuration not stated) | x | x | x | x | 0% | x
CC(C)C(=O)NC(=S)Nc1ccccc1N1CCN(C(=O)c2ccc(Cl)cc2)CC1 | -14% | 42% | 4% | 3% | 45µM* | 4
Cc1cc(C)c2nc3nc(C)c(C)cc3c(N)c2c1 | -20% | 32µM* | u | 16µM* | -3% | 0
SMILES | POLH inh | Pol iota inh | Pol kappa inh | POLB inh | 12-LOX inh | PI5P4K alpha inh
CCCc1cc(=O)oc2cc(OCC(=O)NCCCO)ccc12 | x | x | x | x | 14% | x
C=CCN(CC=C)C(=O)COc1cc(O)c2c(=O)cc(-c3ccccc3)oc2c1 | x | x | x | x | -3% | x
O=C(CN1C(=O)C(=O)N(Cc2ccco2)C1=O)Nc1ccccc1 | 20µM* | u | -31% | x | u | -16
C#CCN(C)C(=O)[C@@H](C)C1CC[C@@]2(C)Cc3sc(NC(=O)C4CC4)nc3[C@@H](C)[C@@H]2[C@H]1O (some centres not stated) | x | x | x | x | 112µM* | x
CC1C(=O)Nc2ccc(S(=O)(=O)N3CCN(c4cccc(C(F)(F)F)c4)CC3)cc2NC1=O (configuration not stated) | 0% | 35µM* | -10% | u | 8% | -1
CCCCCC(=O)N1C[C@H](n2cc(COC(=O)c3ccccc3)nn2)[C@@H](O)C[C@@H]1c1ccc(C)cc1 | -13% | x | x | x | 40µM* | 6
COc1cc(Cl)ccc1-c1cccc(CCOc2cnc3c(ccn3CC(=O)O)c2)c1 | x | x | x | x | -21%[176 µM] | x
O=C(CCC1CCCN(C(=O)c2ccc3[nH]ccc3c2)C1)N1CCN(c2ccccn2)CC1 (configuration not stated) | -4% | -3% | 2% | 1% | 2% | -2
CC1=NN(c2ccccc2)C(=O)C1N=Nc1ccc(N)cc1 (configuration not stated) | -5% | u | -11% | 22µM* | 0% | -9
Cc1ccc(Cl)cc1NC(=O)c1cc2ccccc2cc1O | 2% | -3% | -8% | 25µM* | -3% | 2
Fc1ccccc1-n1c(C23CC4CC(CC(C4)C2)C3)n[nH]c1=S | x | x | x | x | 14µM* | x
[2H]C1=C([2H])C([2H])(CC(=C)C)[N+](C)(C)C([2H])(CC(=C)C)C1[2H] (configuration not stated) | x | x | x | x | -103% | x
O=C1C=CC(=O)N1c1ccc2ccccc2c1 | -16% | 14% | -12% | x | 40µM* | -11
O=C(O)c1ccc(OCc2ccc(C(=O)O)o2)cc1 | 32µM* | 9% | -7% | u | u | -16
CCN(CC)Cc1cc2[nH]c3c4ccc(Cl)cc4ncc3c2cc1OC | -13% | u | u | 50µM* | u | 3
NC(=S)c1ccc(S(N)(=O)=O)cc1 | x | x | x | x | 3.2µM* | x
O=C(c1cccc(Cl)c1)N1CCC(c2nn(-c3ccc(Cl)cc3)c(=O)[nH]2)CC1 | x | x | x | x | 14µM* | x
COc1ccc(CNC(=O)CC2CCN(C(=O)c3ccc4nc(-c5ccccc5)oc4c3)CC2)cc1 | x | x | x | x | 12% | x
Cn1c(=O)[nH]c(Nc2ccccc2)c([N+](=O)[O-])c1=O | -20% | 8% | -4% | 0% | 20% | -58*
COC(=O)COc1nc(C)c2c(c1C#N)CCCC2 | x | x | x | x | 15% | x
COC(=O)/C=C1\SC(=Nc2ccc(Cl)c(Cl)c2)NC1=O | -13% | 56% | -2% | 4% | u | 9
Cn1c(SCc2cc(Cl)c3c(c2)OCCCO3)nnc1-c1ccncc1 | x | x | x | x | 3% | x

Screening results: PubChem, National Center for Advancing Translational Sciences (NCATS)
